This is an account of results in ChEMBL document CHEMBL4513146, “CO-ADD screening of Karazin Kharkiv National University (Ukraine) compounds”.

In experiment [1] the test system is Staphylococcus aureus. Particulars: Concentration 32 ug.mL-1;; ASSAY_TEST Inhibition of Bacterial Growth; detection method Absorption (OD600); MEDIA CAMHB; plate type 384well; NBS; CORNING #3640; time 18 hr.
Experiment [2] concerns Escherichia coli. Particulars: Concentration 32 ug.mL-1;; ASSAY_TEST Inhibition of Bacterial Growth; detection method Absorption (OD600); MEDIA CAMHB; plate type 384well; NBS; CORNING #3640; time 18 hr.

Broadly, the Inhibition is the drop in the measured response relative to a control, in per cent.

Potency and affinity values are given separately.

Turning to `O=C(Cn1nc2ccc(-c3ccccc3)nn2c1=O)NC1CCCCC1`, the results for the Inhibition in experiment [1] and in experiment [2] were 8.4% and -1.26%, respectively.

Regarding `COc1cccc(CNC(=O)CSc2nnc3c4cc(-c5ccc(C)cc5)nn4ccn23)c1`, the Inhibition was -18.93% in experiment [1] and -18.15% in experiment [2].

As for `Cc1ccc(CNC(=O)Cn2nc3c(SC4CCCCC4)nccn3c2=O)cc1`, the results for the Inhibition in experiment [1] and in experiment [2] were 7.11% and -3.86%, respectively.

Regarding `CC(C)CCn1c(=O)c2ccccc2n2c(=O)n(CC#N)nc12`, the figures for the Inhibition in experiment [1] and in experiment [2] were 16.96% and 1.73%, respectively.

As to `O=c1c2nnc(SCc3ccccc3Cl)n2ccn1-c1ccc(F)cc1`, the results for the Inhibition in experiment [1] and in experiment [2] were 8.27% and -4.39%, respectively.

As for `CSc1ccc(CNC(=O)CCc2nnc3c(N4CCCCC4)nc4ccccc4n23)cc1`, the Inhibition in experiment [1] is reported as 14.53%; in experiment [2] it was 2%.

On to `Cc1ccc(-c2ccc3nn(Cc4nc(-c5ccc(Cl)cc5)no4)c(=O)n3n2)cc1C`, for which the Inhibition in experiment [1] is reported as 0%; in experiment [2], -6.42%.

For `O=S(=O)(c1ccc2nncn2c1)N(Cc1cccc(F)c1)c1cc(F)cc(F)c1`, the Inhibition in experiment [1] was 0.07%; in experiment [2], -4.91%.

For `CC1CCN(C(=O)Cn2nc3n(Cc4cccs4)c(=O)c4sccc4n3c2=O)CC1`, the Inhibition in experiment [1] is on record as 3.66%; in experiment [2], -8.96%.

For the compound `Cc1ccc(-c2ccc3nn(CC(=O)Nc4ccc(Cl)c(C(F)(F)F)c4)c(=O)n3n2)cc1C`, the figures for the Inhibition in experiment [1] and in experiment [2] were -0.53% and -10.28%, respectively.

In the case of `O=C(Cn1nc2ccc(-c3ccccc3)nn2c1=O)Nc1ccc(F)c(Cl)c1`, the Inhibition in experiment [1] was 7.52%; in experiment [2] it was -1.06%.

Regarding `CCc1ccc(NC(=O)CSc2nnc3c(=O)n(-c4ccccc4)ccn23)cc1`, the Inhibition is 7.36% in experiment [1] and -2.07% in experiment [2].

Turning to `CCOc1ccc(NC(=O)Cn2nc3c4cc(-c5ccc(Cl)cc5)nn4ccn3c2=O)cc1`, the Inhibition in experiment [1] was 0.29%; in experiment [2], -4.33%.

For `CCCCn1c(=O)c2sccc2n2c(CCC(=O)NCCC34CC5CC(CC(C5)C3)C4)nnc12`, the Inhibition worked out at 7.09% in experiment [1] and 0.44% in experiment [2].

As to `Cc1ccccc1NC(=O)Cn1nc2c(SC3CCCCC3)nccn2c1=O`, the Inhibition is 1.84% in experiment [1] and -9.01% in experiment [2].

Turning to `Cc1cccc(C)c1NC(=O)CSc1nnc2ccc(C(=O)Nc3cccc(F)c3)cn12`, the Inhibition in experiment [1] came out at 12.1%; in experiment [2] it was 2.91%.

For `O=C(Cn1nc2c3cc(-c4ccccc4)nn3ccn2c1=O)N1CCCc2ccccc21`, the Inhibition in experiment [1] was found to be 4.94%; in experiment [2] it was 2.28%.

In the case of `Cc1oc(-c2cccc(Cl)c2)nc1CSc1nc2ccccc2n2c(C(C)C)nnc12`, the Inhibition in experiment [1] is recorded as 3.52%; in experiment [2], -2.96%.

Consider `O=C(Cn1nc2c(Oc3ccccc3)nccn2c1=O)Nc1ccc2c(c1)OCO2`, for which the values for the Inhibition in experiment [1] and in experiment [2] were 2.59% and -7.1%, respectively.

In the case of `COc1ccc(-c2cc3c4nnc(CCC(=O)NCc5ccc6c(c5)OCO6)n4ccn3n2)cc1`, the figures for the Inhibition in experiment [1] and in experiment [2] were -1.19% and 5.34%, respectively.

Turning to `COc1cccc(-n2ccn3c(SCC(=O)c4c(C)[nH]c5ccccc45)nnc3c2=O)c1`, the Inhibition in experiment [1] is listed as 10.32%; in experiment [2], -7.21%.

Turning to `Cc1ccc(C(=O)C(C)Sc2nnc3c(=O)n(-c4ccc(F)c(F)c4)ccn23)cc1C` (stereo unspecified), the Inhibition came to 19.73% in experiment [1] and 1.41% in experiment [2].

On to `CCc1cccc(C)c1NC(=O)Cn1nc2ccc(SCc3ccc(Cl)cc3)nn2c1=O`, for which the Inhibition in experiment [1] was -4.43%; in experiment [2], -10.21%.

For `Cc1ccc(Oc2nccn3c(=O)n(CC(=O)Nc4ccc(Br)cc4)nc23)cc1`, the Inhibition in experiment [1] is listed as 6.95%; in experiment [2] it was -5.29%.

`O=C(Cn1nc2n(Cc3ccc(F)cc3)c(=O)c3ccccc3n2c1=O)Nc1ccc2c(c1)OCO2`: the Inhibition is reported as 15.06% in experiment [1] and -3.01% in experiment [2].

For the compound `Cc1ccc(-n2ccn3c(=O)n(Cc4c(F)cccc4Cl)nc3c2=O)cc1C`, the results for the Inhibition in experiment [1] and in experiment [2] were 10.39% and -0.86%, respectively.

Consider `O=C(Cn1nc2ccc(SCc3ccc(Cl)cc3)nn2c1=O)NCc1ccc2c(c1)OCO2`, for which the values for the Inhibition in experiment [1] and in experiment [2] were -2.67% and -11.22%, respectively.

With `O=C(Cn1nc2c(SC3CCCCC3)nccn2c1=O)N1CCN(c2ccccc2)CC1`, the Inhibition in experiment [1] came to 2.31%; in experiment [2], 0.18%.

On to `COc1ccc(C)cc1NC(=O)CSc1nc2ccccc2n2cnnc12`, for which the Inhibition in experiment [1] worked out at 16.59%; in experiment [2], 4.56%.

For the compound `Cc1ccc(CNC(=O)Cn2nc3c(Sc4cccc(F)c4)nccn3c2=O)cc1`, the Inhibition is on record as -7.34% in experiment [1] and -12.92% in experiment [2].

In the case of `O=C(Cn1nc2c(SCc3ccc(Cl)cc3)nccn2c1=O)Nc1ccccc1F`, the values for the Inhibition in experiment [1] and in experiment [2] were 4.88% and -0.33%, respectively.

Consider `Cc1cc(C)c(C(=O)CSc2nnc3c(=O)n(-c4ccc(F)cc4)ccn23)cc1C`, for which the Inhibition is on record as 6.25% in experiment [1] and -5.27% in experiment [2].

On to `CCc1nnc2c(S(=O)(=O)N(Cc3cc(F)cc(F)c3)c3ccccc3)cccn12`, for which the Inhibition in experiment [1] is recorded as 7.38%; in experiment [2] it was -4.8%.
